# “And” between values parts separate entries of the source, which are not always exact repeats. Equal entries are not always repeated. The panel holds about 83,000 compounds, 20% with a hit somewhere; the sample as a whole holds those more often.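 Percent growth is the endpoint: 0 to 100 indicates growth inhibition (40 means 60% inhibition), 0 means no net growth, and negative values indicate cell death.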 Unmarked numbers belong to inactive results. The source made the active and inactive calls. How the source made its calls: active means growth percent below 10; inactive means the rest.
# Test system: T-47D breast
# Experiment: NCI-60 one-dose screen, 48 h (100 = growth as untreated, 0 = no growth, -100 = all killed)
# Conditions: 10 µM unless noted
row,SMILES,growth
1,CCOC(=O)c1c(-c2ccc(C)cc2)c(C#N)c(=O)n(-c2cccc(C(F)(F)F)c2)c1N,99.9%
2,c1cc(NCCCCN2CCOCC2)c2ccc3c(ccc4c(NCCN5CCOCC5)ccnc43)c2n1,94.9%
3,CCCO/N=C/c1ccccn1,107% and 93.9%
4,O=C(Nc1ncc(Cc2cccc(C(F)(F)F)c2)s1)c1ccc(-n2cnnn2)cc1,44.7%
5,N=C(N)c1ccc(-c2ccc(-c3ccc(Cl)c(Cl)c3)s2)cc1,62.1%
6,NC(=O)c1c(NC(=O)/C=C/c2cccs2)sc2c1CCC(=O)C2,16.2%
7,CCOc1ccccc1NC(=O)c1cc2ccccc2cc1O,51.7%
8,O=C(CCl)n1nnnc1Cc1ccccc1,98.8%
9,CCNC(=S)n1nc(SC)c(C(=O)OCC)c1N,86.4%
10,CC/C(=C(/c1ccc(Cl)cc1)c1ccc(OCCN2CCOCC2)cc1)c1ccccc1,71.7%
11,O=S(=O)(O)c1ccc(N=Nc2ccc(N=Nc3cccc4ccccc34)c(S(=O)(=O)O)c2)cc1,81.3%
12,Nn1c(-c2ccc(Cl)cc2)nc2c(-c3ccc(Cl)cc3)nc3ccc(Cl)cc3c2c1=O,9.59% (active)
13,Nc1ncnc2c1C(c1ccc([N+](=O)[O-])cc1)c1sc3c(F)cccc3c1O2 (stereo not drawn),71.7%
14,COc1ccc(C/C(C)=C(/c2ccc(OCCN3CCCCCC3)cc2)c2ccc(OC(=O)c3ccccc3)cc2)cc1,71.9%
15,COc1ccc2c(c1)oc1c(C)c3c(c(C)c12)C(=O)N(Nc1ccccc1)C3=O,88.1%
16,CC(=O)c1c(C)nc(SCC(=O)Nc2ccc(Cl)cc2)n1-c1ccc(Cl)cc1,72.1%
17,C=C1C(=O)O[C@H]2[C@H]1CC/C(CNS(=O)(=O)c1ccc3ccccc3c1)=C\CC[C@@]1(C)O[C@@H]21,-67.4% (active)
18,CN(Cc1ccccc1)c1nc(Cl)c(C2CC(c3ccc4c(c3)OCO4)=NN2c2cc(Cl)cc(Cl)c2)s1 (stereo not drawn),86.1%
19,Cc1cnc(C(=O)NNc2nc3sc4c(c3c(=O)[nH]2)C(C)CCC4)cn1 (stereo not drawn),30.4%
20,N#CC1=C(N)Oc2c(sc3c(Br)cccc23)C1c1ccccn1 (stereo not drawn),34.3%

row,SMILES,growth
1,Cc1cc2nc(C(Cl)Cl)nc(-c3ccc(Cl)cc3)n2n1,27.4%
2,COc1ccc(/C=C2/C(=O)N=C3N2NC(c2ccccc2)=CN3c2ccccc2)cc1,106%
3,Nc1nc(Nc2ccc(F)cc2)nn1C(=O)c1cc(Cl)ccc1Cl,84.9%
4,O=C1C=C(Nc2ccccc2)c2ncccc2C1=O,-48.3% (active)
5,O=C(N/N=C/c1ccc(O)cc1O)c1cccc(Nc2ccnc(C(F)(F)F)c2)c1,28.8%
6,O=C(N=Nc1c(O)[nH]c2ccccc12)Nc1ccc(Br)cc1,91.6%
7,Cc1nonc1-c1ccc2c(c1)OCO2,88.5% and 98.4%
8,COc1ccc(-c2c[nH]c(C(=O)O)c2-c2cc(OC)c(OC)c(OC)c2)cc1,15.3%
9,OCCN1CCN(CC/C=C2\c3ccccc3Sc3ccc(Cl)cc32)CC1,48.6% and 57.4%
10,O=C(/C=C/c1ccc(F)cc1)Nc1ncc(Cc2ccc(F)cc2)s1,28%
11,O=C1C(Nc2ccc(Cl)cc2)=C(I)C(=O)c2ncccc21,-34.2% (active)
12,CCCCSc1ccc2nc(-c3ccc(OCCCN=C(N)N)cc3)cn2c1,90.7%
13,COC1=CC(=O)C(OC)=C(O)C1=O,89%
14,COc1ccc(-c2cc(-c3cccc(Cl)c3)c(C#N)c(=O)[nH]2)c(OC)c1,97.8%
15,O=C(c1cccc(Br)c1)N1CCN(c2ccnc3cc(Cl)ccc23)CC1,44.4%
16,COc1cc(NC2CCCCC2O)c2nc(-c3ccc(Cl)cc3)ccc2c1 (stereo not drawn),78.5% and 86.5%
17,CC(=O)c1nn(-c2ccccc2)/c(=N/N=Cc2cn(-c3ccccc3)nc2-c2cc3ccccc3oc2=O)s1,89.1%
18,Nc1ccc(-c2ccc(N)c(Br)c2)cc1Br,40.9%
19,FC(F)(F)Sc1ccc(/C=C/c2cc(/C=C/c3ccc(SC(F)(F)F)cc3)n(-c3ccccc3)n2)cc1,84.3%

# Test system: BT-549 breast
# Experiment: as above
# Conditions: 10 µM unless noted
row,SMILES,growth
1,CCOC(=O)c1c(-c2ccc(C)cc2)c(C#N)c(=O)n(-c2cccc(C(F)(F)F)c2)c1N,113%
2,c1cc(NCCCCN2CCOCC2)c2ccc3c(ccc4c(NCCN5CCOCC5)ccnc43)c2n1,103%
3,CCCO/N=C/c1ccccn1,90.8%
4,O=C(Nc1ncc(Cc2cccc(C(F)(F)F)c2)s1)c1ccc(-n2cnnn2)cc1,67.6%
5,N=C(N)c1ccc(-c2ccc(-c3ccc(Cl)c(Cl)c3)s2)cc1,109%
6,NC(=O)c1c(NC(=O)/C=C/c2cccs2)sc2c1CCC(=O)C2,20.1%
7,CCOc1ccccc1NC(=O)c1cc2ccccc2cc1O,85%
8,O=C(CCl)n1nnnc1Cc1ccccc1,93.7%
9,CCNC(=S)n1nc(SC)c(C(=O)OCC)c1N,95.3%
10,CC/C(=C(/c1ccc(Cl)cc1)c1ccc(OCCN2CCOCC2)cc1)c1ccccc1,117%
11,O=S(=O)(O)c1ccc(N=Nc2ccc(N=Nc3cccc4ccccc34)c(S(=O)(=O)O)c2)cc1,108%
12,Nn1c(-c2ccc(Cl)cc2)nc2c(-c3ccc(Cl)cc3)nc3ccc(Cl)cc3c2c1=O,45.1%
13,Nc1ncnc2c1C(c1ccc([N+](=O)[O-])cc1)c1sc3c(F)cccc3c1O2 (stereo not drawn),111%
14,COc1ccc(C/C(C)=C(/c2ccc(OCCN3CCCCCC3)cc2)c2ccc(OC(=O)c3ccccc3)cc2)cc1,106%
15,COc1ccc2c(c1)oc1c(C)c3c(c(C)c12)C(=O)N(Nc1ccccc1)C3=O,91.6%
16,CC(=O)c1c(C)nc(SCC(=O)Nc2ccc(Cl)cc2)n1-c1ccc(Cl)cc1,92.1%
17,C=C1C(=O)O[C@H]2[C@H]1CC/C(CNS(=O)(=O)c1ccc3ccccc3c1)=C\CC[C@@]1(C)O[C@@H]21,-9.57% (active)
18,CN(Cc1ccccc1)c1nc(Cl)c(C2CC(c3ccc4c(c3)OCO4)=NN2c2cc(Cl)cc(Cl)c2)s1 (stereo not drawn),104%
19,Cc1cnc(C(=O)NNc2nc3sc4c(c3c(=O)[nH]2)C(C)CCC4)cn1 (stereo not drawn),39.5%
20,N#CC1=C(N)Oc2c(sc3c(Br)cccc23)C1c1ccccn1 (stereo not drawn),31.4%

row,SMILES,growth
1,Cc1cc2nc(C(Cl)Cl)nc(-c3ccc(Cl)cc3)n2n1,52.5%
2,COc1ccc(/C=C2/C(=O)N=C3N2NC(c2ccccc2)=CN3c2ccccc2)cc1,96%
3,Nc1nc(Nc2ccc(F)cc2)nn1C(=O)c1cc(Cl)ccc1Cl,80%
4,O=C1C=C(Nc2ccccc2)c2ncccc2C1=O,-94.4% (active)
5,O=C(N/N=C/c1ccc(O)cc1O)c1cccc(Nc2ccnc(C(F)(F)F)c2)c1,42.3%
6,O=C(N=Nc1c(O)[nH]c2ccccc12)Nc1ccc(Br)cc1,89%
7,Cc1nonc1-c1ccc2c(c1)OCO2,111% and 115%
8,COc1ccc(-c2c[nH]c(C(=O)O)c2-c2cc(OC)c(OC)c(OC)c2)cc1,65.8%
9,OCCN1CCN(CC/C=C2\c3ccccc3Sc3ccc(Cl)cc32)CC1,67.5%
10,O=C(/C=C/c1ccc(F)cc1)Nc1ncc(Cc2ccc(F)cc2)s1,67.3%
11,O=C1C(Nc2ccc(Cl)cc2)=C(I)C(=O)c2ncccc21,53.3%
12,CCCCSc1ccc2nc(-c3ccc(OCCCN=C(N)N)cc3)cn2c1,54.2%
13,COC1=CC(=O)C(OC)=C(O)C1=O,98.9%
14,COc1ccc(-c2cc(-c3cccc(Cl)c3)c(C#N)c(=O)[nH]2)c(OC)c1,85.9%
15,O=C(c1cccc(Br)c1)N1CCN(c2ccnc3cc(Cl)ccc23)CC1,112%
16,COc1cc(NC2CCCCC2O)c2nc(-c3ccc(Cl)cc3)ccc2c1 (stereo not drawn),108% and 97.5%
17,CC(=O)c1nn(-c2ccccc2)/c(=N/N=Cc2cn(-c3ccccc3)nc2-c2cc3ccccc3oc2=O)s1,105%
18,Nc1ccc(-c2ccc(N)c(Br)c2)cc1Br,34%
19,FC(F)(F)Sc1ccc(/C=C/c2cc(/C=C/c3ccc(SC(F)(F)F)cc3)n(-c3ccccc3)n2)cc1,103%

# From PubChem BioAssay (NCI)
